Test results reported in PubChem BioAssay (EPA / NIEHS).
Records with an inconclusive call do not appear. Active and inactive are the calls of the source. How the source made its calls, unless noted: active means hit-call score of the fitted dose curve at least 0.9, where 1 is the maximum; inactive means score below 0.9.

How the values were obtained:
[1] = read-out: solute carrier (SLC22A1), SLC22A1 (gene 6580); assay: LTEA_HepaRG_SLC22A1: Life Technologies and Expression Analysis (LTEA) Assay for solute carrier (SLC22A1) using HepaRG (AID 2283524); details: mRNA level, 48 h; actives raise or lower the signal
In short: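 Differentiated human HepaRG cells in serum-free induction medium, exposed 48 h in duplicate to 8-point half-log series from 100 µM top in 0.5% DMSO. SLC22A1 mRNA by TaqMan qRT-PCR normalized to ACTB, GAPDH, POLR2A; bidirectional fit versus DMSO.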

[2] = read-out: Pyruvate Dehydrogenase Kinase 4 (PDK4), PDK4 (gene 5166); assay: LTEA_HepaRG_PDK4: Life Technologies and Expression Analysis (LTEA) Assay for Pyruvate Dehydrogenase Kinase 4 (PDK4) using HepaRG (AID 2283525); details: mRNA level, 48 h; actives raise or lower the signal
In short: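 HepaRG cells plated 48 h, then switched to serum-free induction medium and exposed in duplicate for 48 h to 8 half-log concentrations from 100 uM in 0.5% DMSO. PDK4 mRNA measured by qRT-PCR, normalized to ACTB, GAPDH and POLR2A; bidirectional fit versus DMSO.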

[3] = read-out: NAD(P)H dehydrogenase [quinone] 1 (NQO1), NQO1 (gene 1728); assay: LTEA_HepaRG_NQO1: Life Technologies and Expression Analysis (LTEA) Assay for NAD(P)H dehydrogenase [quinone] 1 (NQO1) using HepaRG (AID 2283526); details: mRNA level, 48 h; actives raise or lower the signal
In short: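 Human HepaRG hepatic cells received chemicals for 48 h in serum-free induction medium with 0.5% DMSO, up to 100 uM. Expression was assessed by TaqMan qRT-PCR against housekeeping controls and fitted bidirectionally against DMSO.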

[4] = read-out: Nuclear factor erythroid 2-related factor 2 (Homo sapiens) (UniProt Q16236); assay: LTEA_HepaRG_NFE2L2: Life Technologies and Expression Analysis (LTEA) Assay for Nuclear factor erythroid 2-related factor 2 (NFE2L2) Transcription Factor using HepaRG (AID 2283527); details: mRNA level, 48 h; actives raise or lower the signal;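 further: TaqMan qRT-PCR transcript level normalised to ACTB GAPDH and POLR2A housekeeping genes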
In short: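 Differentiated human HepaRG cells, serum-free induction medium, exposed 48 h in duplicate to eight half-log concentrations up to 100 uM in 0.5% DMSO. NFE2L2 mRNA by Fluidigm TaqMan qRT-PCR, normalised to ACTB, GAPDH, POLR2A; bidirectional change versus DMSO.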

[5] = read-out: succinate dehydrogenase complex iron sulfur subunit B (SDHB), SDHB (gene 6390); assay: LTEA_HepaRG_SDHB: Life Technologies and Expression Analysis (LTEA) Assay for succinate dehydrogenase complex iron sulfur subunit B (SDHB) using HepaRG (AID 2283528); details: mRNA level, 48 h; actives raise or lower the signal
In short: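 HepaRG, 48 h exposure, 8-pt half-log series from 100 uM in 0.5% DMSO, duplicates. Readout: SDHB mRNA by Fluidigm qRT-PCR vs housekeeping genes; bidirectional fit relative to DMSO.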

[6] = read-out: Signal transducer and activator of transcription 3 (Homo sapiens) (UniProt P40763); assay: LTEA_HepaRG_STAT3: Life Technologies and Expression Analysis (LTEA) Assay for Signal transducer and activator of transcription (STAT3) using HepaRG (AID 2283529); details: mRNA level, 48 h; actives raise or lower the signal
In short: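 Differentiated HepaRG cells, serum-free induction medium, dosed 48 h in duplicate, 8 half-log concentrations from 100 uM in 0.5% DMSO. STAT3 mRNA by qRT-PCR, normalised to ACTB, GAPDH, POLR2A; bidirectional fit versus DMSO.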

[7] = read-out: solute carrier (SLCO1B1), SLCO1B1 (gene 10599); assay: LTEA_HepaRG_SLCO1B1: Life Technologies and Expression Analysis (LTEA) Assay for solute carrier (SLCO1B1) using HepaRG (AID 2283530); details: mRNA level, 48 h; actives raise or lower the signal
In short: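 HepaRG, serum-free induction medium, 48 h dosing, 8-pt half-log from 100 uM, 0.5% DMSO vehicle, duplicates. Readout: SLCO1B1 mRNA, qRT-PCR, ACTB/GAPDH/POLR2A normalization; up or down fit vs DMSO.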

[8] = read-out: sulfotransferase 2A1 (SULT2A1), SULT2A1 (gene 6822); assay: LTEA_HepaRG_SULT2A1: Life Technologies and Expression Analysis (LTEA) Assay for sulfotransferase 2A1 (SULT2A1) using HepaRG (AID 2283531); details: mRNA level, 48 h; actives raise or lower the signal
In short: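 Transcript levels of SULT2A1, quantified by qRT-PCR and normalized to three housekeeping genes, serve as the readout. Human HepaRG cultures receive test chemicals for 48 h at up to 100 uM in half-log steps, with 0.5% DMSO vehicle.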

[9] = read-out: Transforming Growth Factor (TGFA), TGFA (gene 7039); assay: LTEA_HepaRG_TGFA: Life Technologies and Expression Analysis (LTEA) Assay for Transforming Growth Factor (TGFA) using HepaRG (AID 2283532); details: mRNA level, 48 h; actives raise or lower the signal
In short: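 Differentiated HepaRG cells exposed 48 hours in serum-free induction medium, 0.5% DMSO vehicle, 8-point half-log series from 100 uM, in duplicate. TGFA mRNA by TaqMan qRT-PCR, normalised to ACTB, GAPDH, POLR2A; bidirectional fit versus DMSO.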

[10] = read-out: Transforming Growth Factor (TGFB1), TGFB1 (gene 7040); assay: LTEA_HepaRG_TGFB1: Life Technologies and Expression Analysis (LTEA) Assay for Transforming Growth Factor (TGFB1) Transporter using HepaRG (AID 2283533); details: mRNA level, 48 h; actives raise or lower the signal
In short: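 HepaRG, 48 h post-plating, switched to serum-free induction medium; chemicals 100 uM top, half-log, 8 pts, 0.5% DMSO, dup; 48 h exposure; RNA → Fluidigm TaqMan qRT-PCR; norm ACTB/GAPDH/POLR2A; bidirectional fit vs DMSO.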

[11] = read-out: TIMP1, TIMP1 (gene 7076); assay: LTEA_HepaRG_TIMP1: Life Technologies and Expression Analysis (LTEA) Assay for TIMP1 using HepaRG (AID 2283534); details: mRNA level, 48 h; actives raise or lower the signal;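 further: TaqMan qRT-PCR signal normalized to ACTB GAPDH and POLR2A housekeeping genes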
In short: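 Readout is TIMP1 mRNA level measured by qRT-PCR and normalized to three housekeeping genes. Human HepaRG cells were treated for 48 h in duplicate at eight concentrations up to 100 uM (0.5% DMSO); gain or loss fitted against DMSO.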

[12] = read-out: Tumor necrosis factor receptor 1 (TNFRSF1A), TNFRSF1A (gene 7132); assay: LTEA_HepaRG_TNFRSF1A: Life Technologies and Expression Analysis (LTEA) Assay for Tumor necrosis factor receptor 1 (TNFRSF1A) using HepaRG (AID 2283535); details: mRNA level, 48 h; actives raise or lower the signal
In short: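 Read-out is TNFRSF1A transcript level by TaqMan qRT-PCR, normalized to three housekeeping genes, scored as gain or loss of signal versus 0.5% DMSO. Human HepaRG cells received test chemicals for 48 h at up to 100 uM (half-log series).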

[13] = read-out: Thyroid Hormone Responsive (THRSP), THRSP (gene 7069); assay: LTEA_HepaRG_THRSP: Life Technologies and Expression Analysis (LTEA) Assay for Thyroid Hormone Responsive (THRSP) using HepaRG (AID 2283536); details: mRNA level, 48 h; actives raise or lower the signal
In short: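 Differentiated HepaRG cells treated 48 h in serum-free induction medium with 8 half-log concentrations up to 100 uM (0.5% DMSO), duplicates. THRSP mRNA by TaqMan qRT-PCR normalised to ACTB, GAPDH, POLR2A; bidirectional fit versus DMSO.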

[14] = read-out: UDP glucuronosyltransferase (UGT1A1), UGT1A1 (gene 54658); assay: LTEA_HepaRG_UGT1A1: Life Technologies and Expression Analysis (LTEA) Assay for UDP glucuronosyltransferase (UGT1A1) using HepaRG (AID 2283538); details: mRNA level, 48 h; actives raise or lower the signal
In short: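 Human liver HepaRG cultures receive test chemical for 48 h, up to 100 uM in 0.5% DMSO, with phenobarbital induction controls. UGT1A1 mRNA is measured by qRT-PCR and normalized to ACTB, GAPDH and POLR2A.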

[15] = read-out: UDP glucuronosyltransferase (UGT1A6), UGT1A6 (gene 54578); assay: LTEA_HepaRG_UGT1A6: Life Technologies and Expression Analysis (LTEA) Assay for UDP glucuronosyltransferase (UGT1A6) using HepaRG (AID 2283539); details: mRNA level, 48 h; actives raise or lower the signal
In short: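 HepaRG, 48 h post-plating switch to serum-free induction medium; chemical 48 h, 100 uM top, half-log x8, duplicate, 0.5% DMSO. Phenobarbital 1mM induction control. UGT1A6 mRNA by TaqMan qRT-PCR; gain/loss fit vs DMSO.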

[16] = read-out: X-box binding protein 1 (XBP1), XBP1 (gene 7494); assay: LTEA_HepaRG_XBP1: Life Technologies and Expression Analysis (LTEA) Assay for X-box binding protein 1 (XBP1) using HepaRG (AID 2283540); details: mRNA level, 48 h; actives raise or lower the signal
In short: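 Transcript levels of XBP1, measured by qRT-PCR and normalised to three housekeeping genes, were fitted bidirectionally relative to 0.5% DMSO controls. Human HepaRG cells received eight-point half-log dilutions from 100 uM for 48 h.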

[17] = LTEA_HepaRG_LDH_cytotoxicity: Cytotoxicity Assessment in the Life Technologies and Expression Analysis (LTEA) Assay (AID 2283563; active means hit-call score of the fitted dose curve at least 0.9, where 1 is the maximum)
In short: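 Cells were thawed and plated for 48 h. Medium was then replaced with serum-free induction medium. Chemicals (8 half-log points, maximum 100 uM, 0.5% DMSO) were added in duplicate for 48 h, after which spent medium was assayed for LDH.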

[18] = ATG_XTT_Cytotoxicity: Cytotoxicity Assessment in the Attagene TRANS-FACTORIAL HepG2 Assay (AID 2283584; active means hit-call score of the fitted dose curve at least 0.9, where 1 is the maximum)
In short: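 Cells: human HepG2, transiently transfected with MRTU reporter constructs. Exposure 24 h. Readout: XTT, cell number. Baseline/neg ctrl DMSO; loss-of-signal scored.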

[19] = read-out: Cellular tumor antigen p53 (Homo sapiens) (UniProt P04637); assay: LTEA_HepaRG_TP53: Life Technologies and Expression Analysis (LTEA) Assay for Tumor Protein P53 (TP53) using HepaRG (AID 2283537); details: mRNA level, 48 h; actives raise or lower the signal
In short: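 HepaRG, 48 h exposure, top 100 uM, half-log 8-point, 0.5% DMSO vehicle, duplicates. Read: TP53 mRNA by TaqMan qRT-PCR, normalised to ACTB/GAPDH/POLR2A; bidirectional fit vs DMSO.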

[20] = TOX21_p53_BLA_p2_viability: Viability Assessment in the Tox21 HCT-116 p53 Agonism Beta-lactamase Assay, Phase 2 (AID 2283591; active means hit-call score of the fitted dose curve at least 0.9, where 1 is the maximum;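 further: compound exposure lasted 16 h at 37 °C; actives lower the ATP signal meaning cytotoxicity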)
In short: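 HCT116 p53-bla cells, 4000/well, dosed after 5 h plating (217-fold dilution of DMSO stocks) and incubated 16 h at 37C. Viability taken as cellular ATP by CellTiter-Glo luminescence after 30 min RT; signal loss marks cytotoxicity.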

Measured: AC50

Chain of Signal transducer and activator of transcription 3 (Homo sapiens) (P40763 whole entry, looked up): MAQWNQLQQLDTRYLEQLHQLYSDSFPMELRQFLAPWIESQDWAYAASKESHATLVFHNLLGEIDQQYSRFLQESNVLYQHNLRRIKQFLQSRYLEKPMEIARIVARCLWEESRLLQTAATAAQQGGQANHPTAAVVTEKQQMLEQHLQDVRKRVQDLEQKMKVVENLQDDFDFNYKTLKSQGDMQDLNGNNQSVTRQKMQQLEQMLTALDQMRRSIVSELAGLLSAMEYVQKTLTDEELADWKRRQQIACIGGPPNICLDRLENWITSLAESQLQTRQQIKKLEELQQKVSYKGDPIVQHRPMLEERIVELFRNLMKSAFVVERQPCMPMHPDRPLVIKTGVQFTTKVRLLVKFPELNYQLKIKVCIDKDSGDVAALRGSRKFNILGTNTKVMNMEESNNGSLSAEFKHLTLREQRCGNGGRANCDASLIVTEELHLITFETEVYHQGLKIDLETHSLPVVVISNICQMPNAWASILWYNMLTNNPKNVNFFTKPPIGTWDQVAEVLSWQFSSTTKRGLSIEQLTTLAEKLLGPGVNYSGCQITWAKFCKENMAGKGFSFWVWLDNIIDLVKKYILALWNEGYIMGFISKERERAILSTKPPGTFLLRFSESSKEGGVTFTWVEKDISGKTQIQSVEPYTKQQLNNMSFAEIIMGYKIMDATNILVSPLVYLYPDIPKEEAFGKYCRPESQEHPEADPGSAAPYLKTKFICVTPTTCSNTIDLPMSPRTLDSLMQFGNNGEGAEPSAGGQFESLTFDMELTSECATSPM
Chain of Cellular tumor antigen p53 (Homo sapiens) (P04637 whole entry, looked up): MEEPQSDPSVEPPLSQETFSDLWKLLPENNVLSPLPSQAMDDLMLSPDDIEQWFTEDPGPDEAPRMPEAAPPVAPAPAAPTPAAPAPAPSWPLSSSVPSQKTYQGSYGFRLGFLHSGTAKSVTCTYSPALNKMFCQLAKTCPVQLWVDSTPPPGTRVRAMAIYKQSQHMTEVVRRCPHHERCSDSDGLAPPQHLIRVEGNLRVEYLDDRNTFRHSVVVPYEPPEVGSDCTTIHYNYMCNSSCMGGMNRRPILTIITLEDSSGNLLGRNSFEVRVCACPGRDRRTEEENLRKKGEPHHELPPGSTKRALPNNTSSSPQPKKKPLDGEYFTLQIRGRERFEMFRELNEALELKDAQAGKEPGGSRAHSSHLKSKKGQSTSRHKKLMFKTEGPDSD
Chain of Nuclear factor erythroid 2-related factor 2 (Homo sapiens) (Q16236 whole entry, looked up): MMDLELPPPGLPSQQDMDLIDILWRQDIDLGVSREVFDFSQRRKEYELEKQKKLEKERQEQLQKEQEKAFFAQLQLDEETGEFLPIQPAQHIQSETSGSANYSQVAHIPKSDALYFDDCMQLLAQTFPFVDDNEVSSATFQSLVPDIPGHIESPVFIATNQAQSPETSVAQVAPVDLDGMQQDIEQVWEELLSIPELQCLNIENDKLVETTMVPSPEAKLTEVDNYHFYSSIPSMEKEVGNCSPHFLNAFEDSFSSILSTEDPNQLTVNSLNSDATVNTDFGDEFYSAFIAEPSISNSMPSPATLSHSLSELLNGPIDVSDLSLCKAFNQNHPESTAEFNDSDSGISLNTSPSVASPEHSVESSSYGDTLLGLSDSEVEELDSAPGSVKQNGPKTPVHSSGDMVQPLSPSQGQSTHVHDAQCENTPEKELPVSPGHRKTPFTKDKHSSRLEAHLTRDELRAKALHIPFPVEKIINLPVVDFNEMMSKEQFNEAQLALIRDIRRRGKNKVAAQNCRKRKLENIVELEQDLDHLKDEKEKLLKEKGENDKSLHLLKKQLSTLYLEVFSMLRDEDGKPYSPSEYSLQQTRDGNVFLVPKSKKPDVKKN

CCCCCCC(C=O)=Cc1ccccc1
not listed: [19] | [20]
inactive: all other assays above

CCCCCCC(CCCCCCCCCCC(=O)OCC(COC(C)=O)OC(C)=O)OC(C)=O (stereo not drawn)
not listed: [7] | [20]
inactive: all other assays above

CC1(C)C(=O)NC(=O)N1CO
not listed: [13] | [17]
inactive: all other assays above

CCCCCCCCCCCCCCOS(=O)(=O)O
active: [1] 80.6 µM | [2] 49.6 µM | [20] 74.2 µM
not listed: [13] | [17]
inactive: all other assays above

CC(COCC(C)OC(=O)c1ccccc1)OC(=O)c1ccccc1 (stereo not drawn)
not listed: [7] | [18] | [19] | [20]
inactive: all other assays above

CC(C)(C)c1ccccc1
not listed: [13] | [17] | [20]
inactive: all other assays above

O=C(O)c1cccnc1
not listed: [19] | [20]
inactive: all other assays above
